# Structures can show the parent of a compound that is named as a salt.
# Test system: Saccharomyces cerevisiae BY4741 SeMeCo community
# Assay: z-score of subpopulation abundance vs DMSO median, subpopulation auxotrophic for M; higher = larger share of this subpopulation than in DMSO controls
# Details: 10 µM; 24 h; SM minimal medium; subpopulation (auxotrophy): M
# Procedure: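 Fluorescent four-plasmid SeMeCo (self-establishing metabolically cooperating S. cerevisiae BY4741 community; plasmids pH-mRuby2, pL-mWasabi, pU-eCFP, pM-TagRFP657) was grown 24 h in minimal SM medium with each Selleck FDA-approved drug at 10 µM in 384-well plates. Cells were fixed and imaged by high-content confocal microscopy. For each auxotrophic subpopulation (and the prototroph), a z-score gives the deviation from the DMSO vehicle-control population median.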
row,Structure (SMILES),z-score of subpopulation abundance
1,COc1ccc2cc3[n+](cc2c1OC)CCc1cc2c(cc1-3)OCO2 [Berberine Sulfate],0.74
2,CN1CCC(=C2c3ccccc3CCc3sccc32)CC1 [Pizotifen Malate],0.26
3,CCCCN(CCCC)CC(O)c1cc(Cl)cc2c1-c1ccc(Cl)cc1/C2=C/c1ccc(Cl)cc1 (stereo not given) [Lumefantrine],-0.39
4,CC1(C)S[C@@H]2[C@H](NC(=O)[C@H](N)c3ccccc3)C(=O)N2[C@H]1C(=O)OCOC(=O)[C@@H]1N2C(=O)C[C@H]2S(=O)(=O)C1(C)C [Sultamicillin],0.2
5,COc1cc(NS(=O)(=O)c2ccc(N)cc2)ncn1 [Sulfamonomethoxine],-0.64
6,CC(C)[C@H]1CC[C@H](C(=O)N[C@H](Cc2ccccc2)C(=O)O)CC1 [Nateglinide],1.18
7,Cc1c(C(N)=O)cc([N+](=O)[O-])cc1[N+](=O)[O-] [Dinitolmide],-0.14
8,Cc1cc(/C=C/c2ccc3cc(N(C)C)ccc3[n+]2C)c(C)n1-c1ccccc1 [pyrvinium],0.61
9,CC(C(=O)O)c1ccc2c(c1)[nH]c1ccc(Cl)cc12 (stereo not given) [Carprofen],-2.06
10,CN(C)C[C@@H]1CCn2cc(c3ccccc32)C2=C(C(=O)NC2=O)c2cn(c3ccccc23)CCO1,-0.34
11,Nc1c(Br)cc(Br)cc1CN[C@H]1CC[C@H](O)CC1 [Ambroxol HCl],-0.93
12,CC(=O)[C@H]1CC[C@H]2[C@@H]3CC=C4C[C@@H](O)CC[C@]4(C)[C@H]3CC[C@]12C [Pregnenolone],-0.05
13,C[C@]12CC[C@@H]3c4ccc(OC(=O)c5ccccc5)cc4CC[C@H]3[C@@H]1CC[C@@H]2O [Estradiol Benzoate],0.35
14,COc1cccc2c1C(=O)c1c(O)c3c(c(O)c1C2=O)C[C@@](O)(C(C)=O)C[C@@H]3O[C@H]1C[C@H](N)[C@H](O)[C@H](C)O1 [Daunorubicin HCl],-4.78
15,CC(=O)OCC(COC(C)=O)OC(C)=O [Triacetin],-0.16
16,CC[C@H]1OC(=O)[C@H](C)[C@@H](O[C@H]2C[C@@](C)(OC)[C@@H](O)[C@H](C)O2)[C@H](C)[C@@H](O[C@@H]2O[C@H](C)C[C@H](N(C)C)[C@H]2O)[C@](C)(O)C[C@@H](C)CN[C@H](C)[C@@H](O)[C@]1(C)O [Azathramycin],0
17,CC1(C)S[C@@H]2[C@H](NC(=O)[C@H](N)c3ccccc3)C(=O)N2[C@H]1C(=O)O [Ampicillin sodium],-0.4
18,OC(Cn1cncn1)(Cn1cncn1)c1ccc(F)cc1F [Fluconazole],-1.85
19,CN(C)CCn1nnnc1SCC1=C(C(=O)O)N2C(=O)[C@@H](NC(=O)Cc3csc(N)n3)[C@H]2SC1 [Cefotiam hydrochloride],1.1
20,CCOC(=O)C1=C(C)NC(C)=C(C(=O)OC)C1c1cccc(Cl)c1Cl (stereo not given) [Felodipine],3.86

row,Structure (SMILES),z-score of subpopulation abundance
1,Clc1ccc(CCC(Cn2ccnc2)Sc2c(Cl)cccc2Cl)cc1 (stereo not given) [Butoconazole],-8.6
2,Cc1c(Nc2ncccc2C(=O)O)cccc1C(F)(F)F [Flunixin Meglumin],-0.95
3,C=C[C@]1(C)C[C@@H](OC(=O)CSC(C)(C)CNC(=O)[C@H](N)C(C)C)[C@]2(C)[C@H](C)CC[C@]3(CCC(=O)[C@H]32)[C@@H](C)[C@@H]1O [Valnemulin HCl],0.05
4,Cc1c(OCC(F)(F)F)ccnc1C[S+]([O-])c1nc2ccccc2[nH]1 (stereo not given) [Lansoprazole],-0.85
5,C[C@@H](O)[C@H]1C(=O)N2C(C(=O)O)=C(S[C@@H]3CN[C@H](C(=O)N(C)C)C3)[C@H](C)[C@H]12 [Meropenem],-0.33
6,CC1=CC[C@@](O)(C(C)C)CC1 [Terpinen-4-ol],-1.02
7,CC(C(=O)O)c1ccc2c(c1)CC(=O)c1ccccc1S2 (stereo not given) [Zaltoprofen],1.11
8,Cc1cc(CC(C)CC(C)(C)C)n(O)c(=O)c1 (stereo not given) [Piroctone Olamine],0.45
9,CC(C)c1nc(N(C)S(C)(=O)=O)nc(-c2ccc(F)cc2)c1/C=C/[C@@H](O)C[C@@H](O)CC(=O)O [Rosuvastatin Calcium],-1.93
10,O=C(O)C[C@H](O)C[C@H](O)/C=C/c1c(C2CC2)nc2ccccc2c1-c1ccc(F)cc1 [Pitavastatin Calcium],1
11,O=C(O)Cc1ccccc1Nc1c(Cl)cccc1Cl [Diclofenac Diethylamine],-0.07
12,CC(=O)N1CCN(c2ccc(OCC3COC(Cn4ccnc4)(c4ccc(Cl)cc4Cl)O3)cc2)CC1 (stereo not given) [Ketoconazole],-1.31
13,CC[C@H]1OC(=O)[C@H](C)[C@@H](O[C@H]2C[C@@](C)(OC)[C@@H](O)[C@H](C)O2)[C@H](C)[C@@H](O[C@@H]2O[C@H](C)C[C@H](N(C)C)[C@H]2O)[C@](C)(O)C[C@@H](C)CN(C)[C@H](C)[C@@H](O)[C@]1(C)O [Azithromycin],-0.81
14,CCN(CC)C(=O)N1CCN(C)CC1 [Diethylcarbamazine citrate],-0.11
15,CCCOc1ccc2[nH]c(NC(=O)OC)nc2c1 [Oxibendazole],0.43
16,CO[C@@H]1[C@H](OC(=O)/C=C/C=C/C=C/C=C/C(=O)O)CC[C@]2(CO2)[C@H]1[C@@]1(C)O[C@@H]1CC=C(C)C [Fumagillin],-0.12
17,CCCCCCCCCCCCCCCCCCOP(=O)([O-])OC1CC[N+](C)(C)CC1 [Perifosine (KRX-0401)],-5.15
18,C#CCN[C@@H]1CCc2ccccc21 [Rasagiline],-0.39
19,CC1(C)S[C@@H]2[C@H](NC(=O)Cc3ccccc3)C(=O)N2[C@H]1C(=O)O.CCN(CC)CCOC(=O)c1ccc(N)cc1 [Penicillin G Procaine],0.35
20,COC(=O)Nc1nc2cc(Sc3ccccc3)ccc2[nH]1 [Fenbendazole],0.61

# From the supplement of paper PMC8975748
